PP5 primary = blocks human protein phosphatase 5 activity; actives 0.18% (n = 320,000); purified PP5c, OMFP substrate fluorescence; AID 1987; inhibition, % at 6.7 µM; P53041;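 active means inhibition above the campaign's mean inhibition across all tested compounds plus 3 SD, cut at about 9.5% in these data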;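 further: 0% = DMSO only and 100% = 100 µM cantharidin control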
PP1 counter = blocks human PP1-alpha phosphatase, a PP5 counter-screen; AID 2235; purified PP1alpha, OMFP fluorescence; inhibition, % at 6.7 µM; actives 0.9% (n = 320,000);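 active means inhibition above the mean inhibition of all tested compounds plus 3 SD, computed separately for each screening campaign, cut at about 15% in these data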
Beta apoptosis = beta cell apoptosis inhibition. INS-1E cytokine-induced death, ATP luminescence, 48 h; percent of positive-control rescue, neutral wells zero. protection from apoptosis, % (test concentration not listed). actives 0.8% (n = 300,000). AID 435005;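 active means Every replicate reaches about 75%, or at least half do and their mean reaches it too, limit read from the data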;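 further: 0% = cytokine-treated negative control wells and 100% = positive control rescue; higher means more ATP so stronger rescue from cytokine killing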
CSC inhib = cancer stem cell inhibition; cancer stem cell-like cells viability, luminescence; inhibition, % at 7.5 µM; actives 1.1% (n = 300,000); AID 2717; in the data active means inhibition above about 75%; tested in HMLE shEcad cells
SKKanGAS inh = SKKanGAS growth inhibition | inhibition, % at 7.5 µM | S. pyogenes SKKanGAS, kanamycin growth, BacTiter-Glo, 6 h | actives 1.3% (n = 300,000) | AID 1662;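 active means mean replicate score, as percent of positive control median, at least 50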;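 further: strain carries kanamycin resistance gene driven by streptokinase promoter and grows in 40 µg/ml kanamycin; loss of luminescence reflects streptokinase promoter inhibition or plain growth inhibition; 0% = median of DMSO wells and 100% = positive control at its reference dose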
* marks the source's active call; other numbers are inactive results; ? = inconclusive; nt = not tested or not shown. In the library only some 3.1% were active in any assay of this set; here they are far more common.

SMILES	PP5 primary	PP1 counter	Beta apoptosis	CSC inhib	SKKanGAS inh
CCCc1sc(N/N=C/c2ccccn2)nc1-c1ccc(Br)cc1	2	0	111*	126*	67*
S=C(Nc1ccc(Oc2ccccc2)cc1)NC1CCCCC1	1	0	-1	-6	54*
COC(=O)c1sc(N2C(=O)C(O)=C(C(=O)c3ccc(C)o3)C2c2ccc(F)cc2)nc1C (stereo not given)	4	17*	1	2	42
COc1cc(OC)c(OC)cc1/C=N/Nc1nc2ccccc2[nH]1	3	-1	-3	-15	-7
C[C@H](CO)N1C[C@H](C)[C@@H](CN(C)C(=O)Nc2ccc(C(F)(F)F)cc2)Oc2c(NC(=O)Nc3ccc(C(F)(F)F)cc3)cccc2C1=O	nt	nt	7	106*	nt
CN1CCN(S(=O)(=O)c2cccc(C(=O)Nc3cc(C(F)(F)F)ccc3N3CCCCC3)c2)CC1	4	-6	18	87*	-9
Cc1[nH]n(-c2ccccc2)c(=O)c1N=Nc1ccccc1C(=O)O	3	-2	-5	5	21
COc1ccc(C(=O)Nc2cccc(C(=O)N/N=C/c3ccc(OC)cc3OC)c2)cc1	4	0	-2	nt	6
C/C(=N\NC(=O)COc1ccccc1-c1ccccc1)c1ccccn1	0	3	81*	45	83*
Cc1ccc2c(c1)N(CC(=O)NCC(C)c1ccccc1)C(=O)c1cccnc1O2 (stereo not given)	5	-2	-7	-8	-1
O=C(NNC(=S)NC(=O)c1cccc([N+](=O)[O-])c1)c1ccc(Br)cc1	1	1	2	20	68*
CNC(=S)NNc1nc(C)cc(C)n1	1	2	3	-1	-10
CC(C)n1nc(C(=O)Nc2nnc(SCc3c(Cl)cccc3Cl)s2)c2ccccc2c1=O	1	2	-6	36	64*
CCC(=O)NC(c1ccc(C)cc1)c1ccc2cccnc2c1O (stereo not given)	0	1	6	-2	71*
CCOC(=O)C1(Cc2ccccc2)C(=O)N(CCCN(C)C)c2ccccc21 (stereo not given)	1	-1	-5	0	-5
Cc1cccc(NC(=O)c2ccc(Cn3cc(C(F)(F)F)ccc3=O)cc2)c1	1	-1	-11	36	-4
O=C(NC(=S)NCc1ccc(Cl)cc1)c1ccco1	nt	nt	-1	-12	nt
Cc1cccc(NS(=O)(=O)c2csc(C(N)=O)c2)c1C	3	1	-4	-15	5
Cc1ccc(NS(=O)(=O)c2cc([N+](=O)[O-])ccc2N/N=C/c2sc(N3CCOCC3)nc2-c2ccccc2)c(C)c1	1	-2	75*	8	9
Cc1c(CCC(=O)O)c(=O)oc2cc3occ(-c4ccc(F)cc4)c3cc12	-1	4	9	2	11
CCCn1c(NC(=O)c2cccc(S(=O)(=O)N3CCCC3)c2)nc2ccccc21	-1	3	21	nt	64*
COc1cccc(Oc2cn[nH]c2-c2ccc(OCC(=O)NN)cc2O)c1	1	2	0	-5	13
Cc1cc(/C=C2/C(=N)N3C(=NC2=O)SN=C3S(C)(=O)=O)c(C)n1-c1ccccc1F	1	4	2	-6	56*
O=[N+]([O-])c1ccccc1NCCNc1ncc(C(F)(F)F)cc1Cl	5	4	3	5	52*
COc1cc(/C=C2\CC(C(C)(C)C)C/C(=C\c3cc(OC)c(OC)c(OC)c3)C2=O)cc(OC)c1OC (stereo not given)	3	1	98*	107*	22
SMILES	PP5 primary	PP1 counter	Beta apoptosis	CSC inhib	SKKanGAS inh
CCOc1ccc(C2Nc3cccc4cccc(c34)N2)cc1OC	1	-3	6	-15	-7
CC(C)(C)C(=O)NC(=S)NNC(=O)c1ccc(Cl)cc1Cl	1	9	30	18	73*
O=c1oc2ccccc2c(O)c1Cc1cc(Cl)c2cccnc2c1O	-2	16*	6	?	84*
COc1ccc(S(=O)(=O)NCC2CCCN(Cc3ccc(OC)cc3F)C2)cc1 (stereo not given)	0	1	-1	-11	82*
CN(CC(=O)Nc1ccc(F)cc1)C(=O)C1CC(=O)N(Cc2ccccc2)C1 (stereo not given)	-1	-4	-7	-5	2
Cc1cccc(/C=N/NC(=O)c2ccccc2OCc2cccc(Br)c2)n1	3	8	18	nt	61*
N#Cc1c(-c2cccs2)cc(-c2cccnc2)nc1N	1	6	1	-8	5
CSc1nnc(C)c(=O)n1COC(=O)c1cc(Cl)ccc1[N+](=O)[O-]	2	-5	-5	-22	8

Bioassay records: PubChem BioAssay, several laboratories
